Compound activity as filed in PubChem BioAssay.
Hits are enriched below; roughly 19% of the tested compounds scored in any of these assays.
DT40 TDP1 CPT: growth inhibition of DT40 Tdp1-/-;hTDP1 cells with camptothecin (screen for TDP1 inhibitors) | AID 686979 | chicken DT40 Tdp1-/-;hTDP1 cells + 20 nM CPT, ATP luminescence, 48 h | Potency, µM (doses to about 46.2 µM), for the others: top-dose activity change, negative = growth inhibition, hits mostly inhibitors | 420,000 compounds, 12% hits; also: potency is read from the fitted curve at half-maximal effect; nearly all actives have a fitted effect of over 55% in size
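Chicken DT40 Tdp1-/- cells complemented with human TDP1, 400 cells/well, exposed to compounds plus 20 nM camptothecin for at least 48 h at 37 C; viability read as ATP content by CellTiter-Glo luminescence.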
HT1080 IDH1KD tx: HT-1080 IDH1 knockdown cell toxicity (counter line); 360,000 compounds, 2% hits; AID 686971; HT-1080 IDH1 knockdown viability, ATP luminescence, 48 h; Potency, µM (highest dose often 46.1 µM), without a hit: at the top dose activity, negative = toxicity, most hits filed as cytotoxic;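 also: potency is read from the fitted curve at half-maximal effect; 0% = DMSO wells and -100% = cell-free medium wells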
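Assay cells: HT-1080 with IDH1 knockdown, 750 per well, RPMI/5% FBS. Exposure: 48 h at 37 °C following 2 h pre-incubation. Read: CellTiter-Glo luminescence; fitted concentration-response, curve class assigned.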
HT1080NT lethal: kills 2HG-producing HT-1080-NT fibrosarcoma cells. HT-1080-NT fibrosarcoma viability, CellTiter-Glo ATP luminescence, 48 h. Potency, µM (titrated, usually from 46.1 µM), inactives show at the top dose activity, negative = less viability, hits mostly cytotoxic. 360,000 compounds, 1.6% hits. AID 686970;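 also: NT is the 2HG producing partner of a matched IDH1 knockdown line; potency is read from the fitted curve at half-maximal effect; 0% = DMSO-treated cells and -100% = media-only wells without cells; nearly all actives have a fitted effect of over 55% in size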
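Toxicity toward the 2HG-producing NT line was scored as %Activity, normalised to DMSO and no-cell wells, from CellTiter-Glo luminescence after 48 hours' treatment.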
IL-1B inflam inh: blocks inflammasome-driven IL-1 beta release; 360,000 compounds, 4.7% hits; AID 743279; activity change, % at 57.5 µM; THP-1 LPS/ATP IL-1B secretion, AlphaLISA, 16 h; active compounds read low; in the data active = activity change below about -50%; inconclusive = mostly about -30% to -49%
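THP-1 cells pretreated 1 hr with compounds (up to 57.5 uM final), then stimulated with LPS (250 ng/mL final) plus ATP (1.25 mM final); secreted IL-1B measured by AlphaLISA after 16 hr, decreased signal indicating inhibition.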
ELG1 repair inh: ELG1-dependent DNA repair inhibition; HEK293T ELG1-luciferase reporter, luminescence, 16 h; DNA damage induced by 5-fluorouridine; Potency, µM (titrated, usually from 46.1 µM), without a hit: at the highest dose activity change, negative = inhibition, most hits filed as inhibitors; 330,000 compounds, 2.3% hits; AID 504467; also: potency is read from the fitted curve at half-maximal effect; nearly all actives have a fitted effect of over 55% in size
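5-Fluorouridine DNA damage + compound/DMSO, 2,000 cells/well, 16 h, 37 °C/5% CO2. ONE-Glo, 30 min RT, luminescence. Readout = decrease in reporter signal.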
DT40 TDP1 no CPT: qHTS for Inhibitors of human tyrosyl-DNA phosphodiesterase 1 (TDP1): qHTS in cells in absence of CPT; 420,000 compounds, 15% hits; Potency, µM (highest dose often 46.2 µM), for inactives: at the highest dose activity change, negative = growth inhibition, hits mostly inhibitors; DT40 Tdp1-/- hTDP1 cells, no CPT, ATP luminescence, 48 h; also: potency is read from the fitted curve at half-maximal effect; nearly all actives have a fitted effect of over 55% in size
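Camptothecin absent (DMSO only). Human TDP1-complemented DT40 knockout cells, 400 cells/well, 37 °C for minimum 48 hr; ATP measured via CellTiter-Glo, 30 min dark incubation, luminescence.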
An asterisk follows results filed as active; [ ] = another dose, or the depositor's remark. Unless noted, calls follow the shape of the dose curve; as a rule, active = well fitted curve in the direction sought with a large enough effect; inconclusive = small, poorly fitted or top-dose-only effect, or another doubt; inactive = no such curve, though single readings can be large; an effect the other way counts as inactive or inconclusive. Unless noted, % is scaled to controls: 0 for no effect and ±100 for the full control effect.

`Cc1ccc(N2C(=O)C(Cl)=C(Nc3c(C)n(C)n(-c4ccccc4)c3=O)C2=O)cc1` gave DT40 TDP1 CPT inconclusive, HT1080 IDH1KD tx inconclusive, HT1080NT lethal 0.0%, IL-1B inflam inh -16.0, ELG1 repair inh -2.5% and DT40 TDP1 no CPT 13µM*.
COc1cc(OC)c(OC)cc1/C=C1\CCC/C(=C\c2cc(OC)c(OC)cc2OC)C1=O was read as DT40 TDP1 CPT inconclusive, HT1080 IDH1KD tx inconclusive, HT1080NT lethal inconclusive, IL-1B inflam inh -56.3*, ELG1 repair inh 14.6µM* and DT40 TDP1 no CPT 23.1µM*.
`COc1ccccc1CCNC(=O)c1nccnc1C(=O)O` gave DT40 TDP1 CPT -4.8%, HT1080 IDH1KD tx inconclusive, HT1080NT lethal 29.0%, IL-1B inflam inh -1.1, ELG1 repair inh -3.2% and DT40 TDP1 no CPT -2.0%.
`OC[C@@H]1CN(Cc2ccccc2)C[C@H](n2cnc3c(NC4CCCC4)ncnc32)O1` gave DT40 TDP1 CPT inconclusive, HT1080 IDH1KD tx 20.0%, HT1080NT lethal 6.1%, IL-1B inflam inh 5.0 and DT40 TDP1 no CPT inconclusive.
`CCOC(=O)C1=C(C)NC2=C(C(=O)OC2)C1c1ccccc1` (stereo unspecified) gave DT40 TDP1 CPT inconclusive, HT1080 IDH1KD tx 20.6µM*, HT1080NT lethal inconclusive, IL-1B inflam inh 50.6, ELG1 repair inh inconclusive and DT40 TDP1 no CPT inconclusive.
`O=C(Nc1ccc2oc(-c3cccnc3)nc2c1)c1ccc(-c2ccccc2OC(F)(F)F)o1` gave DT40 TDP1 CPT 10.3µM* and DT40 TDP1 no CPT 9.2µM*.
For CCOc1ccc(/C=C/c2nc(C#N)c(NCCCOC)o2)cc1 the results were DT40 TDP1 CPT 2.31µM*, HT1080 IDH1KD tx inconclusive, HT1080NT lethal inconclusive, IL-1B inflam inh -1.8, ELG1 repair inh -16.9% and DT40 TDP1 no CPT 1.46µM*.
`CN(CC(=O)Nc1ccc(F)cc1)C(=O)CN1C(=O)c2ccccc2C1=O` gave DT40 TDP1 CPT 0.2%, HT1080 IDH1KD tx 7.1%, HT1080NT lethal -4.1%, IL-1B inflam inh -1.6, ELG1 repair inh 1.9% and DT40 TDP1 no CPT 0.5%.
`CC1Cc2ccccc2N1C(=O)CN(C)CC(=O)Nc1ccc(OC(F)(F)F)cc1` (stereo unspecified) gave DT40 TDP1 CPT 14.6µM*, HT1080 IDH1KD tx -5.1%, HT1080NT lethal -19.8%, IL-1B inflam inh -8.6, ELG1 repair inh -23.4% and DT40 TDP1 no CPT inconclusive.
COc1ccc(C2CC(=O)c3cc(-c4nc(-c5ccc(Cl)cc5)cs4)c(=O)[nH]c3C2)cc1 (stereo unspecified) was read as DT40 TDP1 CPT -5.7% and DT40 TDP1 no CPT -27.4%.
O=c1c(S(=O)(=O)c2ccccc2)cn(Cc2cccc(F)c2)c2cc(N3CCOCC3)c(F)cc12 was read as DT40 TDP1 CPT inconclusive and DT40 TDP1 no CPT 23.1µM*.
For CC1CCN(CC(O)CN2c3ccccc3Sc3ccccc32)CC1 (stereo unspecified) the results were DT40 TDP1 CPT inconclusive, HT1080 IDH1KD tx 11.3%, HT1080NT lethal -2.4%, IL-1B inflam inh 0.0, ELG1 repair inh 4.0% and DT40 TDP1 no CPT 18.4µM*.
Screening COc1cc(C2Nc3cccc4cccc(c34)N2)cc(OC)c1OC(C)=O returned DT40 TDP1 CPT inconclusive, HT1080 IDH1KD tx 0.4%, HT1080NT lethal -0.6%, IL-1B inflam inh -20.4, ELG1 repair inh -4.4% and DT40 TDP1 no CPT 23.1µM*.
`Oc1c(C(c2ccc(Cl)cc2)N2CCC3(CC2)OCCO3)sc2nc(-c3ccco3)nn12` (stereo unspecified) gave DT40 TDP1 CPT -17.6% and DT40 TDP1 no CPT -19.7%.
COc1ccc(-c2ccc3c(c2)O/C(=C\c2ccsc2)C3=O)cn1 was read as DT40 TDP1 CPT inconclusive, HT1080 IDH1KD tx 8.5%, HT1080NT lethal 13.3%, IL-1B inflam inh -4.6, ELG1 repair inh inconclusive and DT40 TDP1 no CPT inconclusive.
`Cc1ccccc1-c1cc2c(c(OC3CCOC3)c1)OCCN(C(=O)Cn1cccn1)C2` (stereo unspecified) gave DT40 TDP1 CPT -0.4% and DT40 TDP1 no CPT -17.6%.
Screening O=C([C@H]1O[C@@H](n2ccc(=O)[nH]c2=O)[C@H](O)[C@@H]1O)N1CCC(F)(F)CC1 returned DT40 TDP1 CPT -0.4%, HT1080 IDH1KD tx 17.2%, HT1080NT lethal inconclusive, IL-1B inflam inh 19.7 and DT40 TDP1 no CPT 5.0%.
For Cc1ccc(C(=O)/C=C/Nc2ccccn2)cc1 the results were DT40 TDP1 CPT -25.5%, HT1080 IDH1KD tx 8.5%, HT1080NT lethal 3.3%, IL-1B inflam inh -4.0 and DT40 TDP1 no CPT -7.4%.
`Cc1ccc(C)c(C(=O)CCC(=O)OCn2nnc3ccccc3c2=O)c1` gave DT40 TDP1 CPT -23.9%, HT1080 IDH1KD tx -2.2%, HT1080NT lethal -0.6%, IL-1B inflam inh -10.8, ELG1 repair inh 0.3% and DT40 TDP1 no CPT 15.0%.
For O=c1c2ccccc2n(Cc2cccc(F)c2)c(=O)n1C1CCCC1 the results were DT40 TDP1 CPT inconclusive, HT1080 IDH1KD tx -8.2%, HT1080NT lethal -18.0%, IL-1B inflam inh 16.0, ELG1 repair inh -12.4% and DT40 TDP1 no CPT 23.1µM*.
CCOC(=O)N1CCC(N2Cc3cccc(C(=O)NCc4ccc5c(c4)OCO5)c3C2=O)CC1 was read as DT40 TDP1 CPT inconclusive, HT1080 IDH1KD tx 3.2%, HT1080NT lethal -2.8%, IL-1B inflam inh -8.4, ELG1 repair inh 23.1µM* and DT40 TDP1 no CPT inconclusive.
For COc1ccccc1-c1cc(C(F)(F)F)nc(S(=O)(=O)CCCC(=O)NCc2ccc(F)cc2)n1 the results were DT40 TDP1 CPT 2.91µM*, HT1080 IDH1KD tx 16.4µM*, HT1080NT lethal 9.2µM*, IL-1B inflam inh -99.6*, ELG1 repair inh inconclusive and DT40 TDP1 no CPT 4.11µM*.
`Cc1cc(C(=O)Nc2nc3c(C)cccc3s2)c(C)o1` gave DT40 TDP1 CPT -26.2%, HT1080 IDH1KD tx -17.6%, HT1080NT lethal -4.6%, IL-1B inflam inh -1.3, ELG1 repair inh 29.6% and DT40 TDP1 no CPT -27.2%.
Cc1ccc(C)c(N2CCN(C(=O)c3ccc(NC(=O)c4nsc5ccccc45)cc3)CC2)c1 was read as DT40 TDP1 CPT 20.6µM* and DT40 TDP1 no CPT 18.4µM*.
For CCN(CC)C(=O)C1=C(C)N(Cc2ccc(F)cc2)C(=O)C(CC(=O)NCCCCc2ccccc2)C1 (stereo unspecified) the results were DT40 TDP1 CPT inconclusive, HT1080 IDH1KD tx -11.2%, HT1080NT lethal -15.2%, IL-1B inflam inh -16.9 and DT40 TDP1 no CPT 20.6µM*.
`N#Cc1ccccc1OCC(=O)NNC(=O)CCC1CCCC1` gave DT40 TDP1 CPT 0.5%, HT1080 IDH1KD tx 7.7%, HT1080NT lethal 2.7%, IL-1B inflam inh 19.5, ELG1 repair inh 17.1% and DT40 TDP1 no CPT -8.6%.
Cc1ccc(S(=O)(=O)CCC(=O)Nc2nnc(-c3ccc(F)cc3)o2)cc1 was read as DT40 TDP1 CPT inconclusive, HT1080 IDH1KD tx -15.5%, HT1080NT lethal -9.7%, IL-1B inflam inh -59.5*, ELG1 repair inh 0.0% and DT40 TDP1 no CPT inconclusive.
